High-throughput results deposited in PubChem by National Center for Advancing Translational Sciences (NCATS).
RORgamma inh: ROR gamma (mouse) transcription inhibition | 5.4% of 310,000 active | Drosophila S2 Gal4-RORgamma UAS-luciferase reporter, 20 h | Potency, µM (top dose mostly 53.6 µM), usual class: inhibitors | P51450; note: nearly all actives have a fitted effect of over 60% in size
Target sequence (P51450 whole entry, looked up, the tested form may be a part): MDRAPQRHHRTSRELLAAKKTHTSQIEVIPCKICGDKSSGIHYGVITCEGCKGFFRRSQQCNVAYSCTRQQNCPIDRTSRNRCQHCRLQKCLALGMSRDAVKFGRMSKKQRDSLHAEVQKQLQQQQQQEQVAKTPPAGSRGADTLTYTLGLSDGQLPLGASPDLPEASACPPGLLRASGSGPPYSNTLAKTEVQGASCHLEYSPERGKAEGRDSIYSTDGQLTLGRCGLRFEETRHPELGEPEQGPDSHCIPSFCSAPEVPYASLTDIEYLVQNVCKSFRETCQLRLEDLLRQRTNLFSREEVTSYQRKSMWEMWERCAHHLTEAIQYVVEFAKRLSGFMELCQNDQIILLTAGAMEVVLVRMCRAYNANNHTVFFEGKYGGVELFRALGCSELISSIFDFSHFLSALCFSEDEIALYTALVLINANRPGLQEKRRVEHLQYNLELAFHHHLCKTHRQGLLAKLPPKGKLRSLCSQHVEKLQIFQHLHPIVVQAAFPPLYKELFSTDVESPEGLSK
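Stable Schneider cell line, Gal4 DNA-binding domain fused to ROR gamma, UAS-luciferase. Cmpd 1 hr RT → CuSO4 700 uM final → 20 hr RT → luciferase reagent 10 min → luminescence.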
MCF10A rerep: DNA re-replication induction in MCF 10a cells; 2.9% of 350,000 active; Potency, µM (top dose mostly 46.1 µM), actives largely listed as activators; AID 624296; MCF 10A DNA re-replication, Hoechst nuclear intensity, 48 h; note: nearly all actives have a fitted effect of over 50% in size
SW480 rereplic: DNA re-replication induction in SW480 cells | SW480 DNA re-replication, Hoechst DNA content imaging, 48 h | Potency, µM (top dose mostly 46.1 µM), hits mostly activators | 1.8% of 340,000 active | AID 624297; note: nearly all actives have a fitted effect of over 55% in size
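Compounds, transferred as 23 nL by pin tool, were incubated with cells for 48 hr; DNA content per nucleus was then quantified by Hoechst staining and fluorescence plate imaging.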
VP16 counter: Gal4-VP16 reporter inhibition counter-screen; Drosophila S2 Gal4-VP16 UAS-luciferase, luminescence, 20 h; Potency, µM (highest dose often 53.6 µM), usual class: inhibitors; 3.5% of 310,000 active; AID 2546;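 note: Gal4-VP16 expression switched on by copper sulfate through the metallothionein promoter; nearly all actives have a fitted effect of over 50% in size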
ELG1 repair inh: blocks ELG1-dependent DNA repair in HEK293T cells; HEK293T ELG1-luciferase reporter, luminescence, 16 h; DNA damage induced by 5-fluorouridine; Potency, µM (doses to about 46.1 µM), actives largely listed as inhibitors; 2.3% of 330,000 active; note: nearly all actives have a fitted effect of over 55% in size
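Overnight (16 hr) co-exposure of 2,000 cells/well to 5-fluorouridine and compound at 37 °C preceded detection. Luciferase was quantified via ONE-Glo luminescence; loss of signal denotes inhibition.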
Of the large screens only hits and unclear results are named; the others gave an inactive call. A selection: hits, their analogues and other compounds. The true share with any hit is near 10%. Calls come from the whole dose curve; as a rule, active = well fitted curve in the direction sought with a large enough effect; inconclusive = small, poorly fitted or top-dose-only effect, or another doubt; inactive = no such curve, though single readings can be large; an effect the other way counts as inactive or inconclusive.

COCCCNC(=S)N1CCCN(c2nc3cc(C)c(C)cc3cc2C#N)CC1	MCF10A rerep 18.4µM, SW480 rereplic inconclusive, ELG1 repair inh inconclusive
Cc1ccccc1C(=O)NC1CCN(CC(=O)NCc2ccccc2)CC1	none
CC(=O)c1cccc(NC(=O)CN2C(=S)NC(C)(C)CC2C)c1 (stereo not given)	none
CC(=O)c1sc(NC(=O)CCS(=O)(=O)c2ccccc2)nc1C	RORgamma inh 13µM, MCF10A rerep 2.9µM, SW480 rereplic 4.6µM, VP16 counter inconclusive
Cc1ccc(C(=O)OCC(=O)NNC(=O)c2cccs2)c(O)c1	SW480 rereplic 18.4µM (no result: RORgamma inh, VP16 counter)
C=CCN1C(=O)c2ccc(C(=O)N3CCN(c4ccccc4OC)CC3)cc2C1=O	none (no result: RORgamma inh, VP16 counter)
CCC(C)Oc1ccc(/C=C/c2[nH]c(=O)[nH]c(=O)c2[N+](=O)[O-])cc1OC (stereo not given)	MCF10A rerep inconclusive, SW480 rereplic 21µM, ELG1 repair inh inconclusive
O=[N+]([O-])c1ccc(S(=O)(=O)c2ccccc2)nc1	RORgamma inh inconclusive, MCF10A rerep inconclusive, VP16 counter 3.5µM
COc1ccc(NC(=O)N(C)C[C@H]2Oc3ccc(NS(=O)(=O)c4cccs4)cc3C(=O)N([C@H](C)CO)C[C@@H]2C)cc1	none (no result: RORgamma inh, VP16 counter)
COc1ccc(C(=O)CC(=O)C(=O)Nc2cccc(F)c2)cc1	RORgamma inh 7.1µM, VP16 counter 7.1µM
CCCCNC(=S)N(C)/N=C/c1ccc(F)cc1	RORgamma inh 11µM, VP16 counter inconclusive (no result: SW480 rereplic)
O=C(NCCc1ccc(Cl)cc1)c1ccc2c(c1)OCCO2	VP16 counter inconclusive, ELG1 repair inh inconclusive
COc1cc(OC)c(NS(=O)(=O)c2cc3[nH]c(=O)c(=O)[nH]c3cc2C)cc1Cl	none
Cc1[nH]n(-c2ccccc2)c(=O)c1N=Nc1ccc(C(N)=O)cc1	none
O=C(c1ccco1)N1CCN(S(=O)(=O)c2cccc(Cl)c2)CC1	none
C[C@@H]1C(c2ccccc2)=NN(c2ccccc2)[C@H]1C(=O)N1CCOC1=O	SW480 rereplic inconclusive
O=C(O)c1ccc(COc2ccc([N+](=O)[O-])cc2)o1	ELG1 repair inh inconclusive
C=CS(=O)(=O)N(Cc1ccccc1Br)[C@H](CO)Cc1ccccc1	MCF10A rerep 16µM, SW480 rereplic inconclusive (no result: RORgamma inh, VP16 counter, ELG1 repair inh)
O=C(Nc1nc2c(Br)cc(Br)cc2c(=O)s1)C1CCC1	MCF10A rerep 5.17µM
C=CCSc1nc(C)c(CC(=O)OCC(C)C)c(=O)[nH]1	none
OC[C@H]1NC[C@H](O)[C@@H](O)[C@@H]1O	none (no result: MCF10A rerep, SW480 rereplic, ELG1 repair inh)
COc1ccc2c(c1OC)CCC2=O	none
COc1ccc(NCc2nnc(SCC(=O)Nc3nc(-c4ccccc4)cs3)n2-c2ccccc2)cc1	MCF10A rerep 10µM, SW480 rereplic inconclusive, VP16 counter 5µM
Cc1ccc(OCCNC(=O)C(=O)NCc2ccco2)cc1	MCF10A rerep 1.6µM, SW480 rereplic 10µM
COc1ccccc1N1CCN(CC(=O)c2c(C)[nH]c3ccccc23)CC1	MCF10A rerep inconclusive
Brc1ccc2nc3c(n2c1)CCCC3	RORgamma inh 12.6µM, VP16 counter inconclusive
CC(=O)c1ccc(NC(=S)Nc2ccc(N3CCOCC3)cc2)cc1	none
Cc1cc(C(=O)Nc2nc3c(s2)CCCC3)cs1	RORgamma inh inconclusive, VP16 counter 6.31µM, ELG1 repair inh inconclusive
COC(=O)C1=C(C)N(Cc2ccco2)C(=O)C1	RORgamma inh 10µM
CCOc1cc(C(N)=O)cc(Br)c1OC	ELG1 repair inh 5.17µM
CCC1(c2ccccc2)NC(=O)N(CC(=O)N(CC(=O)Nc2ccccc2C(F)(F)F)Cc2ccco2)C1=O (stereo not given)	none (no result: RORgamma inh, VP16 counter)
O=C(Cn1nnc2ccccc21)OCC(=O)c1ccc(F)cc1	none
CCN(c1ccccc1)S(=O)(=O)c1ccc(Cl)c(NC(=O)CN(C)C2CCN(C)CC2)c1	MCF10A rerep inconclusive, SW480 rereplic inconclusive
CCC(C)c1ccc(O)c(NC(=S)NC(=O)c2cccnc2)c1 (stereo not given)	RORgamma inh 0.56µM, MCF10A rerep inconclusive, SW480 rereplic inconclusive, VP16 counter 1.3µM
O=C(NN=C(c1ccccc1)c1ccccn1)c1ccccc1	MCF10A rerep inconclusive, SW480 rereplic 10µM, ELG1 repair inh inconclusive (no result: RORgamma inh, VP16 counter)
CN(C)c1ccc(C(=S)N2CCCCC2)cc1	RORgamma inh 11µM, ELG1 repair inh inconclusive
O=S(=O)([N-]c1nc2ccccc2nc1-n1cc[n+](Cc2ccccc2)c1)c1ccccc1	MCF10A rerep 6.5µM, SW480 rereplic inconclusive, ELG1 repair inh inconclusive
CCN(CC)S(=O)(=O)c1cccc(-c2nnc(SCc3ncc(-c4ccccc4)o3)n2C)c1	RORgamma inh inconclusive, ELG1 repair inh 20.6µM
O=C1NC(=O)C(=Cc2ccccc2[N+](=O)[O-])S1	MCF10A rerep 21µM, SW480 rereplic inconclusive (no result: RORgamma inh, VP16 counter, ELG1 repair inh)
Oc1[nH]c2ccccc2c1N=Nc1nc2ccccc2s1	RORgamma inh inconclusive, ELG1 repair inh inconclusive
Cc1ccc(Cn2c(O)c(N=O)c3ccccc32)cc1	VP16 counter inconclusive
Cc1sc2ncnc(NCC(C)(C)N3CCOCC3)c2c1C	RORgamma inh inconclusive, VP16 counter 18µM, ELG1 repair inh inconclusive
Cc1ccc(NC(=O)Nc2cc(S(C)(=O)=O)ccc2Cl)cc1	ELG1 repair inh inconclusive
CC(Oc1ccc(Cl)cc1Cl)C(=O)NC1=NN(c2ccccc2)C(=O)C1 (stereo not given)	RORgamma inh inconclusive, MCF10A rerep 18µM
COc1cc(/C=N/NC(=O)c2cc(-c3cccn3C)n[nH]2)cc(OC)c1OC	RORgamma inh inconclusive, ELG1 repair inh inconclusive
O=C(O)c1ccc(-c2ccc(/C=C3\NC(=O)N(Cc4ccc(Cl)cc4)C3=O)o2)cc1	MCF10A rerep 2.1µM, SW480 rereplic 10µM
CN(NS(=O)(=O)c1ccc(F)cc1)c1ncc(C(F)(F)F)cc1Cl	RORgamma inh 3.16µM, VP16 counter 6.31µM
COc1cccc(CNC(=O)C2CCCN(S(=O)(=O)c3cnc[nH]3)C2)c1 (stereo not given)	none
CCCCNC(=S)NNC(=O)c1csc(C)c1	SW480 rereplic inconclusive
